# Results as given in PubChem BioAssay (NCI).
# Several values for one entry are separate records, joined by “and”; a condition that tells them apart may be missing. Equal entries are not always repeated. About 79,000 compounds went through this panel and 15% of them were active in at least one assay; those are over-represented in the sample as a whole. The source holds several records for some structures; these can differ, active in one and inactive in another. Activity calls are given as the source filed them. Rule as the data show it: active = growth inhibition above about 70%; inactive = the rest.
# What was measured:
# [1] = NCI Yeast Anticancer Drug Screen. Data for the rad50 strain (AID 155);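 also: 0% = growth of vehicle-only cultures of the same strain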; details: S. cerevisiae rad50 strain growth inhibition, stronger effect = higher value
# Outline: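 Relative growth inhibition (compound vs vehicle) was measured in yeast with a defined repair-gene alteration.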
# [2] = NCI Yeast Anticancer Drug Screen. Data for the mec2-1 strain (AID 157); details: S. cerevisiae mec2-1 strain, stronger effect = higher value
# Outline: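 Strain: mec2-1 (DNA repair/cell cycle alteration). Compound exposure, then growth measured; inhibition expressed relative to vehicle.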
# [3] = NCI Yeast Anticancer Drug Screen. Data for the sgs1 mgt1 strain (AID 161);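 also: 0% = growth of cultures given vehicle only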; details: S. cerevisiae sgs1 mgt1 strain, stronger effect = higher value
# Outline: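 Genetically altered yeast, compound exposure, growth inhibition relative to vehicle.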
# [4] = NCI Yeast Anticancer Drug Screen. Data for the cln2 rad14 strain (AID 165);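 also: 0% = growth equal to vehicle treated cultures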; details: S. cerevisiae cln2 rad14 strain, stronger effect = higher value
# Outline: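 Compounds are applied to the cln2 rad14 yeast strain, and growth is then compared with that of vehicle-treated cultures to give inhibition.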
# [5] = NCI Yeast Anticancer Drug Screen. Data for the bub3 strain (AID 167); details: S. cerevisiae bub3 mutant strain, stronger effect = higher value
# Outline: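 Screening used yeast with an engineered genetic alteration affecting cell cycle control. Compound-exposed cultures were compared with vehicle cultures, and reduced growth was taken as inhibition.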
# [6] = NCI Yeast Anticancer Drug Screen. Data for the mlh1 rad18 strain (AID 175); details: S. cerevisiae mlh1 rad18 strain growth inhibition, stronger effect = higher value
# Outline: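 Read-out is yeast growth inhibition, calculated against vehicle-only controls. The compound was applied to a strain engineered with DNA damage repair alterations.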
# [7] = at 5.0 µM (retest, dose inferred, filed as 0.5)
# [8] = at 50.0 µM (retest, dose inferred, filed as 5.0)
SMILES,"growth inhibition [1, 7]","growth inhibition [1, 8]",growth inhibition ([1]; at 50.0 µM),"growth inhibition [2, 7]","growth inhibition [2, 8]",growth inhibition ([2]; at 50.0 µM),"growth inhibition [3, 7]","growth inhibition [3, 8]",growth inhibition ([3]; at 50.0 µM),"growth inhibition [4, 7]","growth inhibition [4, 8]",growth inhibition ([4]; at 50.0 µM),"growth inhibition [5, 7]","growth inhibition [5, 8]",growth inhibition ([5]; at 50.0 µM),"growth inhibition [6, 7]","growth inhibition [6, 8]",growth inhibition ([6]; at 50.0 µM)
COC(=O)C(CC(C)=O)CS(=O)(=O)CC(=O)C(=O)Nc1cccc([N+](=O)[O-])c1 (centres undefined),4% (inactive),98% (active),99.5% (active),3% (inactive),99% (active),99.5% (active),7% (inactive),99% (active),99.2% (active),3% (inactive),98% (active),98.2% (active),5% (inactive),98% (active),99.2% (active),-2% (inactive),98% (active),99.2% (active)
O=S(=O)(O)c1ccc(NN(c2c(O)ccc3ccccc23)S(=O)(=O)O)cc1,-12% (inactive),1% (inactive),18.2% (inactive),-5% (inactive),-11% (inactive),-3.1% (inactive),-16% (inactive),-12% (inactive),-19.7% (inactive),-17% (inactive),-84% (inactive),43.9% (inactive),-9% (inactive),-10% (inactive),-29.8% (inactive),-12% (inactive),-19% (inactive),15.1% (inactive)
Cc1cc(O)c(C(C)C)cc1Cl,5% (inactive),79% (active),53.1% (inactive) and 98.7% (active),4% (inactive),90% (active),41% (inactive) and 98.6% (active),-6% (inactive),38% (inactive),45.5% (inactive) and 99.2% (active),-4% (inactive),48% (inactive),4.75% (inactive) and 79.6% (active),-4% (inactive),98% (active),13.2% (inactive) and 97.5% (active),7% (inactive),84% (active),26.8% (inactive) and 98.8% (active)
CCC(C)(C)c1cc(O)c(C(C)(C)CC)cc1O,10% (inactive),88% (active),0.35% (inactive) and 93.2% (active),3% (inactive),67% (inactive),-22.4% (inactive) and 93.3% (active),-3% (inactive),91% (active),11.3% (inactive) and 88% (active),18% (inactive),84% (active),-15.2% (inactive) and 84.8% (active),23% (inactive),91% (active),20.2% (inactive) and 92.3% (active),10% (inactive),81% (active),9.45% (inactive) and 91.8% (active)
N=C1N(c2ccccc2)C(=S)C(=Nc2ccccc2)N1c1ccccc1,16% (inactive),99% (active),88.5% (active),-4% (inactive),99% (active),90.8% (active),8% (inactive),99% (active),84% (active),9% (inactive),99% (active),82% (active),-33% (inactive),99% (active),84.2% (active),-6% (inactive),99% (active),87.2% (active)
CC(C)OC(=S)SSC(=S)OC(C)C,5% (inactive) and 11% (inactive),99% (active) and 98% (active),99.4% (active),4% (inactive) and 0% (inactive),100% (active) and 98% (active),99.5% (active),1% (inactive) and 9% (inactive),99% (active) and 100% (active),99.3% (active),33% (inactive) and 9% (inactive),94% (active) and 84% (active),98.4% (active),7% (inactive) and 2% (inactive),99% (active) and 100% (active),99% (active),-1% (inactive) and 18% (inactive),99% (active) and 94% (active),98.3% (active)
C=CC(=O)O,-2% (inactive),-1% (inactive),9.85% (inactive) and 32.4% (inactive),-1% (inactive),0% (inactive),21.9% (inactive) and -20.6% (inactive),-1% (inactive),2% (inactive),-3.35% (inactive) and 18.4% (inactive),0% (inactive),1% (inactive),20.8% (inactive) and 9.55% (inactive),1% (inactive),3% (inactive),47% (inactive) and 30.1% (inactive),1% (inactive),-1% (inactive),47.5% (inactive) and 39% (inactive)
COC(=O)C1OC(OC(C)=O)C(OC(C)=O)C(OC(C)=O)C1OC(C)=O (centres undefined),-4% (inactive),5% (inactive),7.25% (inactive) and 3.25% (inactive),-6% (inactive),8% (inactive),14.4% (inactive) and 8.2% (inactive),-5% (inactive),9% (inactive),7.05% (inactive) and 10.9% (inactive),1% (inactive),-2% (inactive),-12.2% (inactive) and 60.5% (inactive),-4% (inactive),11% (inactive),-7.15% (inactive) and 24.6% (inactive),-7% (inactive),14% (inactive),16% (inactive) and 9.3% (inactive)
